{
  "source": "paper PMC7819943",
  "about": "“Rice protein-binding microarrays: a tool to detect cis-acting elements near promoter regions in rice”",
  "note": "The full ranking holds about 68,000 sequences; the median of “fluorescence intensity (a.u.)” is about 9,100, and the highest 2% start at about 16,000. The list comes from a sample in which the highest values are over-represented; it also holds similar and randomly drawn sequences.",
  "data": [
    {"target": "OsWRKY34 (Oryza sativa, UniProt Q0JBA9 1-250)", "sequence (Q0JBA9 entry or part of it)": "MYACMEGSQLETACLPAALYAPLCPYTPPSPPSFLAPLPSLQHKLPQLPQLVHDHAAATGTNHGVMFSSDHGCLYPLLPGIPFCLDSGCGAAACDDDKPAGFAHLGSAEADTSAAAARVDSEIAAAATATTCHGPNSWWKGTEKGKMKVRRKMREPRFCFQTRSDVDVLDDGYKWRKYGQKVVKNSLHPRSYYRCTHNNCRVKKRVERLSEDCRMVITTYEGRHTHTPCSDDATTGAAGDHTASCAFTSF", "test": "protein-binding microarray (RPBM); PBS, 2% BSA, 51.3 ng/ul salmon testes DNA, 50 uM zinc acetate, 200 nM TF, 25 C, 1 h; high values mean tight binding", "conditions": "protein: recombinant; tags: N-terminal polyhistidine and DsRed monomer fusion (pET32a); label: CyDye5-dUTP incorporated in the synthesized complementary strand; 3' TTTTT single-stranded linker to array surface; dsDNA, one strand shown", "procedure,_shortened": "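Transcription factors, each fused N-terminally to a polyhistidine tag and DsRed, were expressed in E. coli BL21-CodonPlus and purified on Ni–NTA. A custom Agilent array was made double-stranded by primer extension with Cy5-dUTP and blocked with 2% BSA. It was incubated with 200 nM protein in PBS, 2% BSA, salmon testes DNA and 50 µM zinc acetate at 25 °C for 1 h, then washed. The binding signal is per-feature fluorescence intensity (arbitrary units) read on an Axon 4000B scanner.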", "values": [
      {"sequence": "ATTAACAGCCTAGCTAGCTAGTGATCAGTGTTGACCGTTGCGGAGTCACCTAGTGCAG", "binding signal": "8200 fluorescence intensity (a.u.)"},
      {"sequence": "TAGGGGTTAGTGTGCGAGCATGTGCTGTGTAATTTTTTAACGGAGTCACCTAGTGCAG", "binding signal": "10600 fluorescence intensity (a.u.)"},
      {"sequence": "GTGTGGGGCTTTTAACTTTTTGTCACTTTTAAATTTTAAACGGAGTCACCTAGTGCAG", "binding signal": "21300 fluorescence intensity (a.u.)"},
      {"sequence": "TTCTTGGCCCGCTAACTCATGATGGTTTTATCCAGATCGTCGGAGTCACCTAGTGCAG", "binding signal": "9880 fluorescence intensity (a.u.)"},
      {"sequence": "GGTTTGTTCGTGTCTTTTGTGGTGATTGCATTTGATTGGGCGGAGTCACCTAGTGCAG", "binding signal": "9920 fluorescence intensity (a.u.)"},
      {"sequence": "CGTATTTTAATATATGACGCCGTTGACTTTTTATTAACGACGGAGTCACCTAGTGCAG", "binding signal": "23200 fluorescence intensity (a.u.)"},
      {"sequence": "CTTCTTCTTGTCCTGCGCAACCGATGGGCGGGTTCTTGATCGGAGTCACCTAGTGCAG", "binding signal": "18800 fluorescence intensity (a.u.)"},
      {"sequence": "ACCCGCCCCTGCTGCTCACCGCTCCAGCCTCCGCTCATCCCGGAGTCACCTAGTGCAG", "binding signal": "8790 fluorescence intensity (a.u.)"},
      {"sequence": "GTTGCTGGTTTTGTTAGTTTGGTGACCTTGACTTGTAAGACGGAGTCACCTAGTGCAG", "binding signal": "8670 fluorescence intensity (a.u.)"},
      {"sequence": "CGTCGCTTGGGGTGGTGTTGGTGGTTCTGAATTTTGATTGCGGAGTCACCTAGTGCAG", "binding signal": "19200 fluorescence intensity (a.u.)"},
      {"sequence": "CTAGTAGTGCACACAAGCGGCAGCAGGAGGGGAGGGTGGTCGGAGTCACCTAGTGCAG", "binding signal": "9190 fluorescence intensity (a.u.)"},
      {"sequence": "TGTGCTAAAAAAGTCAACGGTGTCAAATATTTCGAAACGGCGGAGTCACCTAGTGCAG", "binding signal": "14700 fluorescence intensity (a.u.)"},
      {"sequence": "ATTGGATCGGATCAGATCCCTTTTGCGCACCACTCGCCTTCGGAGTCACCTAGTGCAG", "binding signal": "8750 fluorescence intensity (a.u.)"},
      {"sequence": "CTCCCGCCGCGACTCGCCGCCGCGCGCGGCATCTCCGGCCCGGAGTCACCTAGTGCAG", "binding signal": "8820 fluorescence intensity (a.u.)"},
      {"sequence": "AGACATTCTCCATTTTCTTTCTTCTCTTCACTCACACTCACGGAGTCACCTAGTGCAG", "binding signal": "8800 fluorescence intensity (a.u.)"},
      {"sequence": "CTGCCATCGCGTCGGCGTCGCGCCGCTGCCGTTGACCGTGCGGAGTCACCTAGTGCAG", "binding signal": "16700 fluorescence intensity (a.u.)"},
      {"sequence": "CCCCAAAATTTTTCACCATGTCACATCAAACGTTTGAACACGGAGTCACCTAGTGCAG", "binding signal": "8490 fluorescence intensity (a.u.)"},
      {"sequence": "CACCATCCCAAAATATTTGACGCCGTTGACTTTTTTAAAACGGAGTCACCTAGTGCAG", "binding signal": "14000 fluorescence intensity (a.u.)"},
      {"sequence": "AGCACCGGTGGCAGCGGCGGACCGTGGAGGGAGGGAGGGGCGGAGTCACCTAGTGCAG", "binding signal": "9770 fluorescence intensity (a.u.)"},
      {"sequence": "CACACACACAAATCCACAAGTAGACATCCTTCCATGTCTTCGGAGTCACCTAGTGCAG", "binding signal": "8380 fluorescence intensity (a.u.)"},
      {"sequence": "CTGTATCCCCATTCGCTGTCAAAATTCAATTCACTGTCTTCGGAGTCACCTAGTGCAG", "binding signal": "9640 fluorescence intensity (a.u.)"},
      {"sequence": "CTCGCTTCTTCTTCCTTCTTTCCGTCCTCGCCGCCCCGCGCGGAGTCACCTAGTGCAG", "binding signal": "8470 fluorescence intensity (a.u.)"},
      {"sequence": "GCGGCCGGTCCGAGCGAGCGGAGAGGGAGGAGGCGGGGAGCGGAGTCACCTAGTGCAG", "binding signal": "8360 fluorescence intensity (a.u.)"},
      {"sequence": "GACCGAGAGCAGGCGACGGGGTGGGTGGAGGTAGTGAGAACGGAGTCACCTAGTGCAG", "binding signal": "9200 fluorescence intensity (a.u.)"},
      {"sequence": "ATCTCAATGAGTTGGTCGTTTGCTGCTTCTCTATAGTGAACGGAGTCACCTAGTGCAG", "binding signal": "9140 fluorescence intensity (a.u.)"},
      {"sequence": "GCACACATACACATACTGACAATGATGAGTTGATGACACACGGAGTCACCTAGTGCAG", "binding signal": "8500 fluorescence intensity (a.u.)"},
      {"sequence": "ATGGCTCGGTGGTGCACTATTTTTTTTTTAACTTAATTTGCGGAGTCACCTAGTGCAG", "binding signal": "12100 fluorescence intensity (a.u.)"},
      {"sequence": "TTCTTTTCGGTTGATTGTTTTTCTTTGTATTTCAGTGTTGCGGAGTCACCTAGTGCAG", "binding signal": "9180 fluorescence intensity (a.u.)"},
      {"sequence": "GCCCTTCCTCTCCTCACTCACACTGCCCTGTTCATCTCTTCGGAGTCACCTAGTGCAG", "binding signal": "8540 fluorescence intensity (a.u.)"},
      {"sequence": "TGGAGGGGAGTGGGATCGCGATCACGGGTGGGGCGTCGGACGGAGTCACCTAGTGCAG", "binding signal": "13100 fluorescence intensity (a.u.)"},
      {"sequence": "CGGGCGGGGCGGGGCGGGTTCGCTCGTCGGATGTGTGGATCGGAGTCACCTAGTGCAG", "binding signal": "23900 fluorescence intensity (a.u.)"},
      {"sequence": "AATTGCTGTTGACCTGTTGTTGTGCTCCAACATCCAAACACGGAGTCACCTAGTGCAG", "binding signal": "8290 fluorescence intensity (a.u.)"},
      {"sequence": "GCCGGCGGCAGGGTGGGGCGGGGACGCCTGCCGGCGTCGGCGGAGTCACCTAGTGCAG", "binding signal": "9860 fluorescence intensity (a.u.)"},
      {"sequence": "TAAATATTTGACACCGTTGACTTTTTACACATATTTGACCCGGAGTCACCTAGTGCAG", "binding signal": "35100 fluorescence intensity (a.u.)"},
      {"sequence": "CTACGATACACCGCTTGTTTCTGTTTTTCTTATCTAGGAACGGAGTCACCTAGTGCAG", "binding signal": "9180 fluorescence intensity (a.u.)"},
      {"sequence": "CTTTCTTCTGTGTGGTGGGTTTTAGCCGGTTTCTCGCAATCGGAGTCACCTAGTGCAG", "binding signal": "18400 fluorescence intensity (a.u.)"},
      {"sequence": "GCCGACTCTTACTCCTCCGCCCACTCACCACGCGCGCTGCCGGAGTCACCTAGTGCAG", "binding signal": "11000 fluorescence intensity (a.u.)"},
      {"sequence": "GCATAACTAATGGTCTGTTTACTTTGATGGCATTTTCAATCGGAGTCACCTAGTGCAG", "binding signal": "9570 fluorescence intensity (a.u.)"},
      {"sequence": "CGAGAGATCGTTGCCCTCCGTATCCACTACTACTACACTCCGGAGTCACCTAGTGCAG", "binding signal": "8310 fluorescence intensity (a.u.)"},
      {"sequence": "TTCTTTTTTTGTGGGGAGAGGCGGGCTGTTTTTTTCTTGCCGGAGTCACCTAGTGCAG", "binding signal": "15900 fluorescence intensity (a.u.)"},
      {"sequence": "AAAACACCAAATTAGTTTTATTAAAACTAACTTTCAAATACGGAGTCACCTAGTGCAG", "binding signal": "11900 fluorescence intensity (a.u.)"},
      {"sequence": "ATTTTTTCACGTTCGGACCTATGGTTTTTTTGCCACTTTGCGGAGTCACCTAGTGCAG", "binding signal": "8520 fluorescence intensity (a.u.)"},
      {"sequence": "GTAATTAACCAGAATTCAGGTTTTGTCAGTGCCACCATCACGGAGTCACCTAGTGCAG", "binding signal": "9850 fluorescence intensity (a.u.)"},
      {"sequence": "ACATCCATCCACTCAACCCATTCTACCGTATTAAGCCAATCGGAGTCACCTAGTGCAG", "binding signal": "8192 fluorescence intensity (a.u.)"}
    ]}
  ]
}
